Test results as given in PubChem BioAssay (Tox21).
Where “and” joins values, the source holds several entries; their conditions need not be identical. Identical values can stand only once. Records with an inconclusive call do not appear. Calls of active or inactive are those of the source. Unless noted, the call rests on the fitted dose curve; in most records, active means well fitted curve in the direction sought with a large enough effect in the repeat runs; inconclusive means weak or mixed curves; inactive means no such curve, though single readings can be large; an effect the other way counts as inactive or inconclusive.

Tests used:
[1] = Caspase-3/7 induction in HepG2 cells by small molecules, qHTS assay (AID 1346978); further: nearly all actives have a fitted effect of over 15% in size
How it was run: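 Wild-type HepG2 cells, 2,000/well, settled 5 hr at 37 C and 5% CO2, then compound-treated for 17 hr; caspase-3/7 activity read by luminescent Caspase-Glo 3/7 after 30 min at room temperature.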

[2] = Caspase-3/7 induction in CHO-K1 cells by small molecules, qHTS cell viability counter screen (AID 1346979); further: nearly all actives have a fitted effect of over 35% in size; further: potency means the concentration at half of the fitted maximal effect
How it was run: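 Viability readout by fluorescence (CellTiter-Fluor) on wild-type CHO-K1 cells exposed for 16hr at 37C and 5% CO2 to compounds delivered in DMSO; reagent incubated 1hr before reading.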

[3] = Caspase-3/7 induction in CHO-K1 cells by small molecules, qHTS assay (AID 1346980); further: nearly all actives have a fitted effect of over 15% in size
How it was run: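 Wild-type CHO-K1 cells exposed to compounds for 17hr at 37 C, 5% CO2. Caspase-3/7 activity then measured by Caspase-Glo 3/7 luminescence after 30min at room temperature.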

[4] = Caspase-3/7 induction in HepG2 cells by small molecules, qHTS cell viability counter screen (AID 1346981); further: nearly all actives have a fitted effect of over 30% in size; further: potency means the concentration at half of the fitted maximal effect
How it was run: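 Viability determined by CellTiter-Fluor fluorescence in HepG2 wells also used for the luminescent Caspase-Glo 3/7 read. Compounds were present for 16 hr at 37 C, 5% CO2 before reagent addition.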

[5] = molecular target: Acetylcholinesterase (Homo sapiens) (UniProt P22303); assay: Acetylcholinesterase (AChE) small molecule antagonists: colormetric cell-based qHTS assay (AID 1347395; calls by dose curve; further: nearly all actives have a fitted effect of over 30% in size)
How it was run: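 Homogeneous whole-cell format. SH-SY5Y cells seeded overnight, dosed with compound (30 min, 37 C, 5% CO2), then given DTNB/acetylthiocholine cocktail for 90 min at 37 C; colorimetric signal.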

[6] = molecular target: Acetylcholinesterase (Homo sapiens) (UniProt P22303); assay: Acetylcholinesterase (AChE) small molecule antagonists: enzyme-based qHTS assay (AID 1347397; calls by dose curve; further: nearly all actives have a fitted effect of over 55% in size); settings: Potency: AChE enzyme activity inhibition
How it was run: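 Recombinant human AChE (50 mU/mL) preincubated with compound 30 min at room temperature; acetylthiocholine plus DTNB then added, and thiocholine formation read colorimetrically after 10 min at room temperature. DMSO served as vehicle control.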

[7] = molecular target: Acetylcholinesterase (Homo sapiens) (UniProt P22303); assay: Acetylcholinesterase (AChE) small molecule antagonists: fluorescence cell-based qHTS assay (AID 1347398; calls by dose curve; further: nearly all actives have a fitted effect of over 50% in size; further: potency means the concentration at half of the fitted maximal effect); settings: Potency: AChE activity
How it was run: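 SH-SY5Y cells (2000/well), attached overnight, incubated with compound 30 min at 37 C. Acetylthiocholine plus Thiolite Green then added for 40 min at room temperature. Thiocholine fluorescence (Ex/Em 490/520 nm) reports cellular AChE activity.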

[8] = molecular target: Acetylcholinesterase (Homo sapiens) (UniProt P22303); assay: Acetylcholinesterase (AChE) small molecule antagonists: enzyme-based qHTS assay with human liver microsomes (AID 1347399; calls by dose curve; further: nearly all actives have a fitted effect of over 60% in size); settings: Potency: qHTS inhibition
How it was run: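 Recombinant human AChE (50 mU/mL in the enzyme mix) and human liver microsomes (0.25 mg/mL final) were preincubated with compound and NADPH (0.25 mg/mL final) for 30 min at 37 C. Acetylthiocholine/DTNB was then added; thiocholine was read colorimetrically after 10 min at room temperature.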

[9] = molecular target: Cytochrome P450 2D6 (Homo sapiens) (UniProt P10635); assay: Cytochrome P450 Family 2 Subfamily D Member 6 (CYP2D6) small molecule antagonists: luciferase reporter qHTS assay (AID 1671196); further: nearly all actives have a fitted effect of over 50% in size; further: potency means the concentration at half of the fitted maximal effect
How it was run: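 Each well received CYP2D6 with its proluciferin substrate and chemical, sat 10 min, then got NADPH regeneration solution for 1 h at room temperature. Luminescence in RLU served as the activity measure.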

[10] = molecular target: Cytochrome P450 3A4 (Homo sapiens) (UniProt P08684); assay: Cytochrome P450 Family 3 Subfamily A Member 4 (CYP3A4) small molecule antagonists: luciferase reporter qHTS assay (AID 1671201); further: nearly all actives have a fitted effect of over 50% in size; further: potency means the concentration at half of the fitted maximal effect
How it was run: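 Relative luminescence units after 20 min with luciferin detection reagent served as read-out. Beforehand, CYP3A4 turned over a proluciferin substrate for 1 h at room temperature with NADPH regeneration, following 10 min compound preincubation.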

[11] = molecular target: Nuclear receptor subfamily 1 group I member 2 (Homo sapiens) (UniProt O75469); assay: Human pregnane X receptor (PXR) small molecule agonists, qHTS assay (AID 1346982); further: nearly all actives have a fitted effect of over 35% in size
How it was run: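 Compound-induced hPXR transactivation of a CYP3A4 luciferase reporter was scored in HepG2 PXR-Luc cells over 24 hr at 37 C, 5% CO2, by luminescence.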

[12] = molecular target: Cytochrome P450 2C19 (Homo sapiens) (UniProt P33261); assay: Cytochrome P450 Family 2 Subfamily C Member 19 (CYP2C19) small molecule antagonists: luciferase reporter qHTS assay (AID 1671197); further: nearly all actives have a fitted effect of over 65% in size; further: potency means the concentration at half of the fitted maximal effect
How it was run: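 Compounds were tested on CYP2C19 activity via proluciferin conversion to luciferin. The 37C, 1 h reaction followed NADPH addition; detection reagent stopped it.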

[13] = molecular target: Cytochrome P450 2C9 (Homo sapiens) (UniProt P11712); assay: Cytochrome P450 Family 2 Subfamily C Member 9 (CYP2C9) small molecule antagonists: luciferase reporter qHTS assay (AID 1671198); further: nearly all actives have a fitted effect of over 50% in size; further: potency means the concentration at half of the fitted maximal effect
How it was run: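 P450-Glo proluciferin substrate with CYP2C9 enzyme; 10 min RT preincubation, then NADPH regeneration 1 h at 37C; luciferin detection reagent 20 min RT, luminescence in relative luminescence units.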

[14] = molecular target: Cytochrome P450 1A2 (Homo sapiens) (UniProt P05177); assay: Cytochrome P450 Family 1 Subfamily A Member 2 (CYP1A2) small molecule antagonists: luciferase reporter qHTS assay (AID 1671199); further: nearly all actives have a fitted effect of over 50% in size; further: potency means the concentration at half of the fitted maximal effect
How it was run: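 Enzymatic CYP1A2 assay, human, luminescent: 10 min compound–enzyme–substrate preincubation, 1 h NADPH-dependent turnover, 20 min detection step, room temperature throughout. Reduced light indicates lower CYP1A2 activity.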

[15] = molecular target: Voltage-gated inwardly rectifying potassium channel KCNH2 (Homo sapiens) (UniProt Q12809); assay: Human Ether-a-go-go-Related Gene (hERG) channel small molecule antagonists: fluorescence cell-based qHTS assay (AID 1671200); further: nearly all actives have a fitted effect of over 50% in size; further: potency means the concentration at half of the fitted maximal effect
How it was run: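 Thallium served as the potassium surrogate; its influx into dye-loaded U2OS cells carrying the channel was measured by fluorescence over 2 min.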

Measured: Potency

Chain of Acetylcholinesterase (Homo sapiens) (P22303 whole entry, looked up): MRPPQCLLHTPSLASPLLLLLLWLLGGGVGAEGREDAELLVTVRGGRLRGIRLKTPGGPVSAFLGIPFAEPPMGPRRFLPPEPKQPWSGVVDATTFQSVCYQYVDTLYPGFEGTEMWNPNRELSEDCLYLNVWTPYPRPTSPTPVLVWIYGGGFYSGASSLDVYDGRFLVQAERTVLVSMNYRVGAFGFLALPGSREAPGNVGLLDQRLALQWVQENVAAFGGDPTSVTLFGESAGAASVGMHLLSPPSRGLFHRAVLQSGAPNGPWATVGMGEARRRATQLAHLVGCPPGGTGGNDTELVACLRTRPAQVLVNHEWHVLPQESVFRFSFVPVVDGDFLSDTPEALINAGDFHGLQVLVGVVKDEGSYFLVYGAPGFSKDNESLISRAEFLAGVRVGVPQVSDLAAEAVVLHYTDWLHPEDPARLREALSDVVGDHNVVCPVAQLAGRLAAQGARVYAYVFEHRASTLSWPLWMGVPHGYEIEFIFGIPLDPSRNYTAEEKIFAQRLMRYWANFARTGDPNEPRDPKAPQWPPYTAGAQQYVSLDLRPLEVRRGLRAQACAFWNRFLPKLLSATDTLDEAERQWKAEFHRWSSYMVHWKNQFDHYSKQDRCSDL
Chain of Voltage-gated inwardly rectifying potassium channel KCNH2 (Homo sapiens) (Q12809 whole entry, looked up): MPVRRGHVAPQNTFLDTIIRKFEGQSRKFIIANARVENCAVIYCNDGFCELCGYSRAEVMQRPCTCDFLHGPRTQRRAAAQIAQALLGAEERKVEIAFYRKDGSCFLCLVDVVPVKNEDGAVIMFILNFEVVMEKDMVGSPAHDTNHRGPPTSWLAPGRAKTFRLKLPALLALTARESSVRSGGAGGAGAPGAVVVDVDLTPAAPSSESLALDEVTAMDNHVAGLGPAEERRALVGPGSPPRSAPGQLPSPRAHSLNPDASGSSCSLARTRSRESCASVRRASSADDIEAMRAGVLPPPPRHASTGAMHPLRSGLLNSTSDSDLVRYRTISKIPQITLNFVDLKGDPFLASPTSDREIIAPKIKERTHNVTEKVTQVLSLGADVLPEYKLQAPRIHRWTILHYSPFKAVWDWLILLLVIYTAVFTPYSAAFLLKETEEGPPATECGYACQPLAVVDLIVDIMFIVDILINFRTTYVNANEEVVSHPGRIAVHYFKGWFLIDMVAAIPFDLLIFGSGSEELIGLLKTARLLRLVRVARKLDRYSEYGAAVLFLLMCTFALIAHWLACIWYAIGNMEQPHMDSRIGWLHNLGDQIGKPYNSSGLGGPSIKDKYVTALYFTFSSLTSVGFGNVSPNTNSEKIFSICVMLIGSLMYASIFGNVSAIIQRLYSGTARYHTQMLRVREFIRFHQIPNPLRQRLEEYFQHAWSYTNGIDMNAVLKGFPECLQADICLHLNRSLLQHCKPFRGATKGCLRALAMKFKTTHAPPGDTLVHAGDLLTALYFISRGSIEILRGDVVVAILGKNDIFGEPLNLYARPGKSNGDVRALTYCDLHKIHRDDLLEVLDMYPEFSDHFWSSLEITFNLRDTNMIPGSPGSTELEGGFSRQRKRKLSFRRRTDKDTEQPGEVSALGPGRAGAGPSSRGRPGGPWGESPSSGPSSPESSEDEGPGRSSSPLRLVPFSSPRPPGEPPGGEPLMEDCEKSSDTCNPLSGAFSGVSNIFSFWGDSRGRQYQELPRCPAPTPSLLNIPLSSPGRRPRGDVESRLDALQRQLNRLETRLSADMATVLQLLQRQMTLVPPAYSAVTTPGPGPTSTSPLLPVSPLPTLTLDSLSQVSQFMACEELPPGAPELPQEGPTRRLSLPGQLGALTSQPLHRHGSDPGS
Chain of Cytochrome P450 2C9 (Homo sapiens) (P11712 whole entry, looked up): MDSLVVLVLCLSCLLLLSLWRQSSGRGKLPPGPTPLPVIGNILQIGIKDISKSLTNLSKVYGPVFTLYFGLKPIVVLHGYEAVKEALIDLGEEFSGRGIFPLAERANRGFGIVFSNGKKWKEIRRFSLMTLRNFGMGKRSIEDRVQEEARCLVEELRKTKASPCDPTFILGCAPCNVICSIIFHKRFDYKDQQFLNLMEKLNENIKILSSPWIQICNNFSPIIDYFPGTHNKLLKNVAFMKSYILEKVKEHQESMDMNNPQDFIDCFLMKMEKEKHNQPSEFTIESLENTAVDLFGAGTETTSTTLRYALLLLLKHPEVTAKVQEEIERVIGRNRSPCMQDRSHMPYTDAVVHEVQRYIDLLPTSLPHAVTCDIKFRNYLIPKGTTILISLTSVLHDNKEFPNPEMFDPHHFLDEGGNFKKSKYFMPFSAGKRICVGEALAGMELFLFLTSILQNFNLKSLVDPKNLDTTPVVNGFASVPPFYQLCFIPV
Chain of Cytochrome P450 1A2 (Homo sapiens) (P05177 whole entry, looked up): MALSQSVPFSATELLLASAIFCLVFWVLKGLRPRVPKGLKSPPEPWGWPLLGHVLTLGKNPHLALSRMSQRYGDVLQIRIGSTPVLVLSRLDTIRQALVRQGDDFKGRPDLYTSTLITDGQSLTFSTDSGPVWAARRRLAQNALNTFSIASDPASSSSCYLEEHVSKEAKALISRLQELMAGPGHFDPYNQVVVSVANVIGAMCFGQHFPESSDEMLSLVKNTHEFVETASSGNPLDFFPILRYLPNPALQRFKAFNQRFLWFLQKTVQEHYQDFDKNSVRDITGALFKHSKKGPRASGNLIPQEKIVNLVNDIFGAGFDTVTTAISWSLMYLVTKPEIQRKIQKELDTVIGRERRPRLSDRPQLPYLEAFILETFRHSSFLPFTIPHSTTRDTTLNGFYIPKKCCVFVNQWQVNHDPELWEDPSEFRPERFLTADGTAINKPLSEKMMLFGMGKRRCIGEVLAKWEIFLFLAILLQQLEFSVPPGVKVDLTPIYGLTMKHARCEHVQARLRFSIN
Chain of Nuclear receptor subfamily 1 group I member 2 (Homo sapiens) (O75469 whole entry, looked up): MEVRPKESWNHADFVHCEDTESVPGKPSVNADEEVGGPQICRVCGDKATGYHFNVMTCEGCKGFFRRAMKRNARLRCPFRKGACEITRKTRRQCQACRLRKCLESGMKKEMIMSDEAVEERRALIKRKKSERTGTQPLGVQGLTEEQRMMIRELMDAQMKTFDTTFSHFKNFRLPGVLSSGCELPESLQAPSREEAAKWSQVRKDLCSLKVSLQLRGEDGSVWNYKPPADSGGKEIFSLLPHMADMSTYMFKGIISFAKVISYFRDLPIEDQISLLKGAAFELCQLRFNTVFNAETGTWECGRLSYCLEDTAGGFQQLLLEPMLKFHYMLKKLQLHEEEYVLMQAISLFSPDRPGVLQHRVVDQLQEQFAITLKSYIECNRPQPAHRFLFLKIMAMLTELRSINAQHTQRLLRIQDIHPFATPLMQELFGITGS
Chain of Cytochrome P450 2D6 (Homo sapiens) (P10635 whole entry, looked up): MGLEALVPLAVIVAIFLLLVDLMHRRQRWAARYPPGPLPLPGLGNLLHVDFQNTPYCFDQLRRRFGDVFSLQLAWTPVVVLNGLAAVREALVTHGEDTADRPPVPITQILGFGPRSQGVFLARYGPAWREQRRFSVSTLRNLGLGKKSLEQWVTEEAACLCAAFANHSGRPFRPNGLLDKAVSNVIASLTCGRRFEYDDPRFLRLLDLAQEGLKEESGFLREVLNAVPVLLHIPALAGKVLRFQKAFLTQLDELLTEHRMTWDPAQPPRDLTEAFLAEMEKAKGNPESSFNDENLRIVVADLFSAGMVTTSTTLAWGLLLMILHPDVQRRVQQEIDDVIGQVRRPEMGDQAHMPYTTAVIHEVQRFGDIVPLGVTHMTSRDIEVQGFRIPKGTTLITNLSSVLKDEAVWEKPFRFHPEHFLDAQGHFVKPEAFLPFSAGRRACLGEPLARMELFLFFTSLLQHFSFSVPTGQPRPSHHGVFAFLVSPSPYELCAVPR
Chain of Cytochrome P450 2C19 (Homo sapiens) (P33261 whole entry, looked up): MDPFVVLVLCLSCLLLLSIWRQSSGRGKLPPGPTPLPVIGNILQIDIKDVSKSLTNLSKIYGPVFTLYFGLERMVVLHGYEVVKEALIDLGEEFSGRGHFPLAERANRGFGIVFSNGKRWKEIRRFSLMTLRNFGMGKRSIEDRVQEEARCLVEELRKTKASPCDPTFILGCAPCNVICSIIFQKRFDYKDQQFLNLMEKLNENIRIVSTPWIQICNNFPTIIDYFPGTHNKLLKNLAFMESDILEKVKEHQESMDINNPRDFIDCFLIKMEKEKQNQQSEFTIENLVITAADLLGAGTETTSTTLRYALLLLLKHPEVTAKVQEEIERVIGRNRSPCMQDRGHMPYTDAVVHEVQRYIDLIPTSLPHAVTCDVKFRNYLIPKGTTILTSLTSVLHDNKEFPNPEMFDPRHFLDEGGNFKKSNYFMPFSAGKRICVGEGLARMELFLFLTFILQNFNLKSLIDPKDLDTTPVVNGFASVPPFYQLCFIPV
Chain of Cytochrome P450 3A4 (Homo sapiens) (P08684 whole entry, looked up): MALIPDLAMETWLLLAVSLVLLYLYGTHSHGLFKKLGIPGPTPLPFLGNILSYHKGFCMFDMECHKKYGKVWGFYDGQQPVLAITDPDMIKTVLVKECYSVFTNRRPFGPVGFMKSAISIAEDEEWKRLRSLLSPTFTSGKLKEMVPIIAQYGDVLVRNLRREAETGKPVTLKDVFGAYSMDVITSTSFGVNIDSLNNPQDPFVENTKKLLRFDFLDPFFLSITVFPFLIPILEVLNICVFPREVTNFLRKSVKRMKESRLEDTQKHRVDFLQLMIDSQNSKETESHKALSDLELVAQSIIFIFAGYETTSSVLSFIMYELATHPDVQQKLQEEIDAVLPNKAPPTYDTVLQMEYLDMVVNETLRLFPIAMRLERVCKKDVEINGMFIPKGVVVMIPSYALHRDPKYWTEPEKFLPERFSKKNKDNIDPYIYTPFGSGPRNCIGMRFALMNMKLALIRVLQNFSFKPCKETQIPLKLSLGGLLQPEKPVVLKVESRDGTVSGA

CN1C2CCC(C)(C)C1CC(OC(=O)C(O)(c1cccs1)c1cccs1)C2 (centres undefined)
active: [9] 15.5 µM | [10] 0.219 µM
inactive: [1] | [2] | [3] | [4] | [5] | [6] | [7] | [8]

CCC(C)Br (centres undefined)
inactive: [1] | [2] | [3] | [4] | [11] | [5] | [6] | [7] | [8] | [12] | [13] | [14] | [15] | [10]

CCN(CC)CCc1c[nH]c2ccccc12
inactive: [1] | [2] | [3] | [4] | [11] | [5] | [6] | [7] | [8] | [12] | [13] | [15] | [10]
active: [14] 52.6 µM

COP(=O)(OC)Oc1ccc([N+](=O)[O-])cc1
inactive: [1] | [2] | [3] | [11] | [13] | [15] | [10]
active: [9] 25.2 µM | [12] 20 µM

[O-][Cl+3]([O-])([O-])O
inactive: [1] | [2] | [3] | [4] | [11] | [5] | [7] | [8] | [9] | [12] | [13] | [14] | [15] | [10]

CN1[C@@H]2CC[C@H]1CC(O)C2 (some centres undefined)
inactive: [1] | [2] | [3] | [4] | [5] | [7] | [8] | [9] | [13] | [14] | [15] | [10]

c1ccc(Nc2ccc(Nc3ccccc3)cc2)cc1
active: [2] 48.4 µM | [9] 39.8 µM | [12] 12.6 µM | [13] 11.2 µM | [14] 31.6 µM | [15] 38.7 µM | [10] 39.8 µM
inactive: [1] | [3] | [4] | [5] | [6] | [7] | [8]

O=C1C(Cl)=C(Cl)C(=O)C(Cl)=C1Cl
inactive: [1] | [3] | [6]
active: [2] 24.2 µM and 24.3 µM | [4] 54.3 µM | [7] 35.5 µM and 63.3 µM | [9] 31.6 µM and 25.2 µM | [12] 7.94 µM and 11.2 µM | [13] 5.01 µM and 8.94 µM | [14] 35.6 µM | [15] 34.7 µM | [10] 22.4 µM
